This assay relates to Aedes aegypti larvae. The assay is described as follows: larval motility relative to same well at 0 h (fraction); higher = more motile (less active compound), active = 0.4 or less. Particulars: 10 µM. Summed up:
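Each 96-well plate held about 10 Aedes aegypti larvae per well in 100 µL, along with solvent and larvicide control wells. Compounds were present at 10 µM with 1% v/v DMSO, and INVAPP recorded 200-frame movies at 100 ms intervals at 0, 2 and 24 h. Relative motility divides each well's score by its baseline score from the first recording, with the median taken across independent larval batches, of which there were three.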

The source of these data is the supplement of paper PMC8540655.

SMILES strings stand for the structures. Values without a mark were called inactive.

`c1ccc(-c2nnc3c4ccccc4c(N4CCNCC4)nn23)cc1`: the larval motility was 0.808 (2 h) and 1.34 (24 h).

`CC(C)(C)c1cccc(-c2nc3cc(C(=N)N)ccc3[nH]2)c1O`: the larval motility is, setting by setting: (2 h) 1.04; (24 h) 0.466.

`CC(Cc1ccccc1)C(=O)Nc1ccc(Cl)cc1C(=O)O` (stereo not given): the larval motility was 1.32 (2 h) and 1.05 (24 h).

As to `CNCC(=O)OCc1cccnc1N(C)C(=O)OC(C)[n+]1cnn(C[C@](O)(c2cc(F)ccc2F)[C@@H](C)c2nc(-c3ccc(C#N)cc3)cs2)c1` (stereo not given in full), the larval motility was 1.02 (2 h) and 0.736 (24 h).

As for `O=C(O)c1ccc(-n2nc(-c3ccccc3O)nc2-c2ccccc2O)cc1`, the larval motility by setting is: (2 h) 0.694; (24 h) 0.808.

Take `NC(=O)c1cnccn1`: the larval motility is 0.745 (2 h) and 1 (24 h).

As for `CC(=N)N1CC[C@H](SC2=C(C(=O)O)N3C(=O)[C@@H]([C@@H](C)O)[C@H]3C2)C1`, the larval motility by setting is: (2 h) 1.05; (24 h) 0.809.

With `Nc1ccc(-c2nc3cc(C(F)(F)F)ccc3n2C23CC4CC(CC(C4)C2)C3)cc1`, the larval motility was 1.1 (2 h) and 1.22 (24 h).

Consider `Fc1ccc2c(/C=C/c3nnn[nH]3)c[nH]c2c1`, for which the larval motility was 1.85 (2 h) and 1.39 (24 h).

In the case of `CC(C)C(=O)N[C@H]1[C@H]([C@H](O)[C@H](O)CO)OC(C(=O)O)=C[C@@H]1N=[N+]=[N-]`, the larval motility reads like this: (2 h) 1.64; (24 h) 1.56.

On to `O=C(N[C@H](Cc1cccc2ccccc12)C(=O)NCCc1c[nH]cn1)C1Cc2ccccc2C1`, for which the larval motility (2 h) was 0.819 and the larval motility (24 h) was 0.952.

On to `COc1cc(C(C(=O)NC2CCCCC2)N(C(=O)Cc2c[nH]c3ccccc23)c2ccc(C(C)C)cc2)cc(OC)c1OC` (stereo not given), for which the larval motility by setting is: (2 h) 1.42; (24 h) 1.32.

On to `Nc1nc(N)c2c(Sc3ccccc3)cccc2n1`, for which the larval motility by setting is: (2 h) 1.24; (24 h) 0.982.

Consider `COc1cc(C2C3=C(CC(C)(C)CC3=O)Nc3ccccc3N2C(C)=O)ccc1OCc1ccccc1` (stereo not given), for which the larval motility (2 h) is 0.542 and the larval motility (24 h) is 0.617.

As to `CC(=O)N1c2ccccc2NC2=C(C(=O)CC(C)(C)C2)C1c1ccc(OCc2ccccc2)cc1` (stereo not given), the larval motility (2 h) is 1.49 and the larval motility (24 h) is 1.55.

Regarding `CCN(CC)CCCC(C)Nc1ccnc2cc(Cl)ccc12` (stereo not given), the larval motility (2 h) is 0.715 and the larval motility (24 h) was 0.484.

In the case of `COc1ccc(C)cc1NC(=O)c1ccc(S(=O)(=O)N2CCCCC2)cc1`, the larval motility is 1.12 (2 h) and 1.26 (24 h).

With `O=S(=O)(Nc1cccc2cccnc12)c1ccccc1`, the larval motility runs as follows: (2 h) 0.587; (24 h) 0.61.

`Cc1oncc1C(=O)Nc1ccc(C(F)(F)F)cc1`: the larval motility runs as follows: (2 h) 0.743; (24 h) 0.744.

On to `CCN(CC)CCn1c(=N)n(CC(O)COc2ccc(Cl)cc2Cl)c2ccccc21` (stereo not given), for which the larval motility is, setting by setting: (2 h) 0.783; (24 h) 0.86.

Consider `O=C(O)c1cc(-c2ccccc2)nc2ccccc12`, for which the larval motility reads like this: (2 h) 0.53; (24 h) 0.971.

For the compound `NCc1ccc(S(N)(=O)=O)cc1`, the larval motility (2 h) is 0.675 and the larval motility (24 h) is 0.66.

In the case of `Cn1cncc1[C@@](N)(c1ccc(Cl)cc1)c1ccc2c(c1)c(-c1cccc(Cl)c1)cc(=O)n2C`, the larval motility (2 h) is 0.645 and the larval motility (24 h) is 0.876.

`C[C@H](Cn1cnc2c(N)ncnc21)OCP(=O)(O)O`: the larval motility runs as follows: (2 h) 1.31; (24 h) 1.07.

As for `C/C(=N\NC(=O)C1CC1c1ccccc1)c1ccc(NC(=O)c2ccco2)cc1` (stereo not given), the larval motility is, setting by setting: (2 h) 0.804; (24 h) 0.958.

For `CC(C)(C)c1ccc(OCCn2nc(C(=O)O)c3ccccc3c2=O)cc1`, the larval motility is, setting by setting: (2 h) 2.82; (24 h) 3.46.

For `CCCCCCC1c2ccc(O)cc2Oc2cc(O)ccc21`, the larval motility (2 h) is 0.468 and the larval motility (24 h) is 0.989.

In the case of `Cc1cc(C)n(O)c(=O)c1`, the larval motility (2 h) is 0.846 and the larval motility (24 h) was 0.863.

Regarding `O=c1nc(N2CCN(CC3CCCCC3)CC2)sc2c([N+](=O)[O-])cc(C(F)(F)F)cc12`, the larval motility is 0.712 (2 h) and 1.04 (24 h).

Turning to `CCOC(=O)Nc1cc(NC(C)CC(C)CN(CC)CC)c2nc(-c3ccccc3)c(-c3ccccc3)nc2n1` (stereo not given), the larval motility (2 h) is 0.848 and the larval motility (24 h) was 1.04.
